# Laboratory results reported in PubChem BioAssay AID1117361 (Southern Research Institute, 2015).
# About 900 (25%) of roughly 3,600 compounds were called active. How the calls were made is not given here. The list is a sample of the results. Measured potencies and affinities stand elsewhere.
# Biological target: Protein Tat (Human immunodeficiency virus type 1 group M subtype B (isolate HXB2)) (UniProt P04608)
# Test: HIV-1 Tat–TAR interaction blockers – biochemical, fluorescence polarization, FAM-labeled TAR RNA, counter-screen for Vif-APOBEC3G degradation inhibitor project, dose response (AID 1117361)
# Conditions: Tat-TAR RNA binding; series mostly up to 100 µM; inhibition: at the top concentration
Structure (SMILES),inhibition,outcome
COc1ccc(S(=O)(=O)N2CCN(C(=O)c3cc(-c4ccccc4OC)n[nH]3)CC2)cc1,1.67% (inactive),
CCCN(C(=S)Nc1ccccc1)C1CCS(=O)(=O)C1 (stereo unspecified),,inactive
COc1cccc(C2NC(=O)NC(O)(C(F)(F)F)C2C(=O)c2cccnc2)c1OC (stereo unspecified),12.8% (inactive),
CCn1c(COc2ccc3c(c2)OCO3)nnc1SCC(=O)c1ccc(Cl)cc1,3.41% (inactive),
Nc1cccc(-c2nc3ccc(N)cc3s2)c1,3.38% (inactive),
Cc1[nH]n(-c2nc(-c3ccccc3F)cc(=O)[nH]2)c(=O)c1CCO,,inactive
NC(=O)C1Cc2ccccc2CN1C(=O)c1nn(Cc2ccccc2)c(=O)c2ccccc12 (stereo unspecified),,inactive
COc1ccc(/C=N/NC(=O)CN2CCN(Cc3ccccc3)CC2)cc1Br,8.25% (inactive),
COc1ccc(C2Nc3ccccc3C(=O)N2c2ccc(Cl)cc2)cc1Cn1cc([N+](=O)[O-])cn1 (stereo unspecified),,inactive
Cc1ccc(S(=O)(=O)N=Nc2c(O)[nH]c3ccccc23)cc1,17.1% (inactive),
CN(C)c1ccc(/C=N\NC(=O)c2csnn2)cc1,2.03% (inactive),
COc1ccc(S(=O)(=O)N2CCC(C(=O)NCc3ccco3)CC2)cc1,15.5% (inactive),
CCC(Cc1ccccc1)NC(=O)C1CCN(S(=O)(=O)c2c(C)noc2C)CC1 (stereo unspecified),2.73% (inactive),
COc1ccc(OCCNS(=O)(=O)c2ccccc2)cc1,,inactive
CN1CCN(c2ccccc2NC(=O)C(Cc2ccccc2)n2cccc2)CC1 (stereo unspecified),2.73% (inactive),
COc1cccc(Cn2nnc(C(=O)NCCc3ccc(Cl)cc3)c2N)c1,5.41% (inactive),
CCCCNC(=O)c1onc(CSc2cccc(OCC)c2)c1C(=O)O,,inactive
COc1cccc(-c2nn(C)c3sc(C(=O)Nc4ccc5c(c4)OCCO5)cc23)c1,4.47% [at 50 µM] (inactive),
Cc1nc(N)nc(C)c1Cc1ccccc1,2.73% (inactive),

Structure (SMILES),inhibition,outcome
CCOC(=O)C1=C(N)OC2=C(C(=O)CCC2)C1c1ccc(C)s1 (stereo unspecified),5.46% (inactive),
O=C(O)Cc1ccc(C(=O)c2ccccc2)s1,,inactive
CCS(=O)(=O)N1CCN(C(=O)CC(C)C)CC1,0.68% (inactive),
Cn1c(-c2ccc(Cl)cc2)ccc(C#N)c1=O,4.73% (inactive),
CCOC(=O)c1c(NC(=O)C(C)N2CCN(C(=O)c3ccco3)CC2)sc2c1CCCC2 (stereo unspecified),5.46% (inactive),
CCOC(=O)N1CCN(C(=O)c2cnc3n(c2=O)CCS3)CC1,5.41% (inactive),
Nc1ccccc1-c1nnc(SCc2ccccc2Cl)[nH]c1=O,23.2% (inactive),
c1ccc(-n2c(SCc3ccncc3)nnc2-c2ccco2)cc1,24.3% (inactive),
Nc1nc(SCc2ccccc2Cl)n[nH]1,,inactive
Cn1c(CSc2nnc(SCc3ccccc3)s2)nc2ccccc21,2.05% (inactive),
O=C(c1ccc(F)cc1)N1CCC(C(=O)N(Cc2ccccc2)c2ccccc2)CC1,6.6% (inactive),
CCCCNC(=O)Oc1cccc(N2CCCC2=O)c1,2.7% (inactive),
COCCn1c(N)c(NCc2ccccc2)c(=O)n(CC(=O)Nc2cc(C)ccc2C)c1=O,3.41% (inactive),
COc1ccc(C(C)=O)cc1CN1C(=O)NC2(CCCC2)C1=O,,inactive
COc1ccc(S(=O)(=O)N2CCC(NC(=O)OCc3c(Cl)cccc3Cl)CC2)cc1,,inactive
CN1CCN(S(=O)(=O)c2ccc(NC(=O)Nc3cccc(Cl)c3)cc2)CC1,0.68% (inactive),
O=C(CSCc1ccc(Br)cc1)NC1CC1,14.8% (inactive),
Oc1ccc(/C=C/c2cc(O)cc(O)c2)cc1,,inactive
COc1ccc(F)cc1S(=O)(=O)Nc1cc2c3c(c1)CC(=O)N3CCC2,4.34% (inactive),

Structure (SMILES),inhibition,outcome
CCC(C)NC(=O)CSc1nc2n[nH]c(C)c2c(=N)n1-c1ccc(OC)cc1 (stereo unspecified),3.41% (inactive),
CCOC(=O)C1=C(C)OC(N)=C(C#N)C1c1cc(Cl)c(OCC(N)=O)c(OC)c1 (stereo unspecified),18.9% (inactive),
CN1C(=O)C2(C(C#N)=C(N)Oc3c2oc(CO)cc3=O)c2ccccc21 (stereo unspecified),2.7% (inactive),
Cc1nc2ccc(NC(=O)Cc3cccs3)cc2s1,19.8% (inactive),
COC(=O)c1ccccc1NC(=O)CNC(=O)c1ccc(OC)cc1,,inactive
Cc1ccc(-c2csc(NC(=O)Cc3cccs3)n2)cc1C,2.05% (inactive),
O=C(Cc1cccs1)Nc1cccc(-c2nc3ccccc3o2)c1,,inactive
COC(=O)C1=C(CSc2nc3ccccc3o2)NC(=O)NC1c1cc(C)ccc1C (stereo unspecified),1.36% (inactive),
COc1ccc(NS(=O)(=O)c2cc(N=Nc3c(O)[nH]c(=O)[nH]c3=O)ccc2Cl)cc1,,inactive
CC1(C)C2CCC1(C)C(OC(=O)C[n+]1ccccc1)C2 (stereo unspecified),1.65% (inactive),
CCc1ccccc1NC(=O)N1CCc2ccccc21,,inactive
CC(=O)Nc1nnc(SCC(=O)N2CCCc3ccccc32)s1,,inactive
COc1ccc(-c2nc(CS(=O)CC(=O)NC3CCCc4ccccc43)c(C)o2)cc1OC (stereo unspecified),10.1% (inactive),
O=S(=O)(c1ccc(Br)s1)N1CCCCC1,4.73% (inactive),
Cc1ccc(S(=O)(=O)N2CCCC(C(=O)O)C2)s1 (stereo unspecified),,inactive
CCN(CC)CCNC1=NCCn2c1cc1cc(OC)ccc12,5.46% (inactive),
CCc1noc(N)c1C(=O)Nc1ccc(F)c(Cl)c1,3.38% (inactive),
CCNC(=O)NC(=O)C(C)OC(=O)c1oc2ccc(OCC)cc2c1C (stereo unspecified),,inactive
